Drawing on PubChem BioAssay (EPA / NIEHS), this text covers outcome and AC50 for five molecules.

Assay [1] is described as follows: BSK_CASM3C_SRB: Viability Assessment in the BioMAP Diversity Plus: CASM3C Assay (AID 2283050).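 Note: total protein by SRB staining as cytotoxicity measure in parallel cultures.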 The settings on record: primary human coronary artery smooth muscle cells.
Read-out in assay [2]: Thrombomodulin, THBD (gene 7056)
Kind of assay: BSK_CASM3C_Thrombomodulin: BioMAP Diversity Plus: CASM3C Assay for Thrombomodulin Biomarker Activity (AID 2283051).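 Note: thrombomodulin protein level measured by ELISA 24 h after dosing.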 The settings on record: primary human coronary artery smooth muscle cells; actives raise or lower the signal.

Read-out in assay [3]: Tissue Factor, F3 (gene 2152)
Nature of the assay: BSK_CASM3C_TissueFactor: BioMAP Diversity Plus: CASM3C Assay for Tissue Factor Biomarker Activity (AID 2283052).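 Note: cell surface tissue factor protein level read by ELISA.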 The settings on record: primary human coronary artery smooth muscle cells; actives raise or lower the signal.

Read-out in assay [4]: Interferon-gamma inducible Protein 10 (IP10), CXCL10 (gene 3627)
Nature of the assay: BSK_hDFCGF_IP10: BioMAP Diversity Plus: hDFCGF Assay for Interferon-gamma inducible Protein 10 (IP10) Biomarker Activity (AID 2283053). The conditions noted are these: primary human foreskin fibroblasts; actives raise or lower the signal. The gist of the method: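 IP-10 levels, quantified by ELISA, are taken from human foreskin fibroblast cultures 24 h after chemical treatment, with DMSO serving as negative control and baseline for bidirectional analysis.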

Read-out in assay [5]: Urokinase-type plasminogen activator receptor (uPAR), PLAUR (gene 5329)
Nature of the assay: BSK_CASM3C_uPAR: BioMAP Diversity Plus: CASM3C Assay for Urokinase-type plasminogen activator receptor (uPAR) Biomarker Activity (AID 2283054).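 Note: cell-surface uPAR protein level quantified by ELISA.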 The conditions noted are these: primary human coronary artery smooth muscle cells; actives raise or lower the signal.

Read-out in assay [6]: Vascular cell adhesion molecule 1 (VCAM1), VCAM1 (gene 7412)
Kind of assay: BSK_CASM3C_VCAM1: BioMAP Diversity Plus: CASM3C Assay for Vascular cell adhesion molecule 1 (VCAM1) Biomarker Activity (AID 2283055).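 Note: VCAM-1 protein level quantified by ELISA on the cells.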 The settings on record: primary human coronary artery smooth muscle cells; actives raise or lower the signal.

Read-out in assay [7]: Collagen III, COL3A1 (gene 1281)
Nature of the assay: BSK_hDFCGF_CollagenIII: BioMAP Diversity Plus: hDFCGF Assay for Collagen III Biomarker Activity (AID 2283056). The settings on record: primary human foreskin fibroblasts; actives raise or lower the signal. The gist of the method:
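ELISA readout of Collagen III in human dermal (foreskin) fibroblasts, taken 24 h post-treatment. Gain or loss relative to DMSO vehicle fitted in both directions.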

Read-out in assay [8]: Epidermal growth factor receptor (EGFR), EGFR (gene 1956)
Nature of the assay: BSK_hDFCGF_EGFR: BioMAP Diversity Plus: hDFCGF Assay for Epidermal growth factor receptor (EGFR) Biomarker Activity (AID 2283057). The settings on record: primary human foreskin fibroblasts; actives raise or lower the signal. The essentials: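 Measured by ELISA: EGFR levels on primary human foreskin fibroblasts 24 h after chemical treatment, analysed relative to DMSO with bidirectional fitting.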

Read-out in assay [9]: Interleukin-8 (IL8), CXCL8 (gene 3576)
Nature of the assay: BSK_hDFCGF_IL8: BioMAP Diversity Plus: hDFCGF Assay for Interleukin-8 (IL8) Biomarker Activity (AID 2283058). The settings on record: primary human foreskin fibroblasts; actives raise or lower the signal. The essentials: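 IL-8 levels read by ELISA at 24 hours after dosing human skin fibroblast cultures. Parallel SRB staining assessed overt cytotoxicity, and gain or loss of signal was fitted against DMSO control.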

The nature of assay [10]: BSK_hDFCGF_Proliferation: Cell Proliferation Assessment in the BioMAP Diversity Plus: hDFCGF Assay (AID 2283059).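 Note: curves fitted for both rise and fall of signal versus DMSO baseline.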 The settings on record: primary human foreskin fibroblasts. The essentials:
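Primary human foreskin fibroblasts, sub-confluent; […]; 10% TCA fix, 0.1% SRB stain, A560 total protein. Gain/loss fitted bidirectionally vs DMSO control.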

A short description of assay [11]: BSK_hDFCGF_SRB: Viability Assessment in the BioMAP Diversity Plus: hDFCGF Assay (AID 2283061).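 Note: cells exposed to compound for 24 h before the read.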 The conditions noted are these: primary human foreskin fibroblasts. The essentials: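 Viability was read as total protein: after 10% TCA fixation, wells were stained with 0.1% sulforhodamine B and read at 560 nm. Primary human foreskin fibroblasts were dosed for 24 h, with bidirectional fitting versus DMSO.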

Read-out in assay [12]: TIMP metallopeptidase inhibitor 1 (TIMP1), TIMP1 (gene 7076)
Nature of the assay: BSK_hDFCGF_TIMP1: BioMAP Diversity Plus: hDFCGF Assay for TIMP metallopeptidase inhibitor 1 (TIMP1) Biomarker Activity (AID 2283062). The settings on record: primary human foreskin fibroblasts; actives raise or lower the signal. The gist of the method:
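TIMP-1 measured by ELISA 24 h after chemical dosing of primary human skin fibroblasts, with gain or loss fitted relative to DMSO. Parallel SRB staining (560 nm) monitored overt cytotoxicity.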

Read-out in assay [13]: Matrix Metallopeptidase 1 (MMP1), MMP1 (gene 4312)
Kind of assay: BSK_hDFCGF_MMP1: BioMAP Diversity Plus: hDFCGF Assay for Matrix Metallopeptidase 1 (MMP1) Biomarker Activity (AID 2283064). The conditions noted are these: primary human foreskin fibroblasts; actives raise or lower the signal. The gist of the method:
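Primary human foreskin fibroblasts exposed to chemicals for 24 h; MMP1 measured by ELISA. Cytotoxicity tracked by SRB staining in parallel cultures; bidirectional fit relative to DMSO.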

Read-out in assay [14]: Vascular cell adhesion molecule 1 (VCAM1), VCAM1 (gene 7412)
Kind of assay: BSK_hDFCGF_VCAM1: BioMAP Diversity Plus: hDFCGF Assay for Vascular cell adhesion molecule 1 (VCAM1) Biomarker Activity (AID 2283065).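 For AC50: VCAM-1 protein level quantified by ELISA after 24 h chemical exposure.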 The settings on record: primary human foreskin fibroblasts; actives raise or lower the signal. The gist of the method: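 ELISA readout of VCAM-1 on human dermal fibroblast primary cultures, 24 h after chemical exposure. Gain or loss of signal fitted in both directions against DMSO baseline.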

Read-out in assay [15]: Plasminogen activator inhibitor-1 (PAI1), SERPINE1 (gene 5054)
Kind of assay: BSK_hDFCGF_PAI1: BioMAP Diversity Plus: hDFCGF Assay for Plasminogen activator inhibitor-1 (PAI1) Biomarker Activity (AID 2283066). The conditions noted are these: primary human foreskin fibroblasts; actives raise or lower the signal. The essentials:
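PAI-1 levels, determined by ELISA, served as the endpoint in human foreskin fibroblast cultures exposed to compound for 24 h, with DMSO as baseline.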

Read-out in assay [16]: Intercellular Adhesion Molecule 1 (ICAM1), ICAM1 (gene 3383)
Kind of assay: BSK_KF3CT_ICAM1: BioMAP Diversity Plus: KF3CT Assay for Intercellular Adhesion Molecule 1 (ICAM1) Biomarker Activity (AID 2283067). The conditions noted are these: primary human keratinocytes with fibroblasts; actives raise or lower the signal. The essentials:
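Cell-surface ICAM-1 was measured by ELISA 24 h after dosing primary human skin keratinocytes co-cultured with fibroblasts. Parallel SRB staining tracked overt cytotoxicity. Gain or loss of signal was fitted relative to DMSO.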

Read-out in assay [17]: Interferon-gamma inducible Protein 10 (IP10), CXCL10 (gene 3627)
Kind of assay: BSK_KF3CT_IP10: BioMAP Diversity Plus: KF3CT Assay for Interferon-gamma inducible Protein 10 (IP10) Biomarker Activity (AID 2283068). The conditions noted are these: primary human keratinocytes with fibroblasts; actives raise or lower the signal. The gist of the method: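 In a primary skin co-culture of keratinocytes and fibroblasts, IP-10 is quantified by ELISA at 24 h after dosing. SRB staining of parallel wells monitors overt toxicity. Curves are fitted both directions against DMSO.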

The nature of assay [18]: BSK_KF3CT_SRB: Viability Assessment in the BioMAP Diversity Plus: KF3CT Assay (AID 2283069).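 Note: total protein by sulforhodamine B staining as a cytotoxicity measure; read 24 h after compound addition.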 The conditions noted are these: primary human keratinocytes with fibroblasts. The gist of the method:
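Human keratinocyte and foreskin fibroblast co-culture exposed to chemical for 24 h. Total protein measured in parallel cultures by 0.1% sulforhodamine B staining after 10% TCA fixation, read at 560 nm; bidirectional fit relative to DMSO.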

Read-out in assay [19]: Macrophage colony-stimulating factor (MCSF), CSF1 (gene 1435)
Nature of the assay: BSK_hDFCGF_MCSF: BioMAP Diversity Plus: hDFCGF Assay for Macrophage colony-stimulating factor (MCSF) Biomarker Activity (AID 2283060). The settings on record: primary human foreskin fibroblasts; actives raise or lower the signal. The essentials: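 M-CSF levels read by ELISA at 24 h post-dosing in human skin fibroblasts. Parallel cultures stained with SRB assessed cytotoxicity at the same time point; response fitted in both directions against the DMSO baseline.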

Read-out in assay [20]: Monokine induced gamma interferon (MIG), CXCL9 (gene 4283)
Kind of assay: BSK_hDFCGF_MIG: BioMAP Diversity Plus: hDFCGF Assay for Monokine induced gamma interferon (MIG) Biomarker Activity (AID 2283063). The conditions noted are these: primary human foreskin fibroblasts; actives raise or lower the signal. The gist of the method: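 Human primary foreskin fibroblasts in the hDFCGF system, exposed to test chemical for 24 h; MIG measured by ELISA. Bidirectional curve fitting against DMSO negative control as activity baseline.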

Where “and” joins values, the source holds several entries; their conditions need not be identical. Equal values may be shown once. Some compounds were tested as several samples or in several runs, with calls that do not always agree. Calls of active or inactive are those of the source. Rule for the calls: active = hit-call score of the fitted dose curve at least 0.9, where 1 is the maximum; inactive = score below 0.9.

In the case of `CO/C=C(/C(=O)OC)c1ccccc1Oc1cc(Oc2ccccc2C#N)ncn1`, the result in assay [1], in assay [2], in assay [3], in assay [4], in assay [5] and in assay [6] was inactive. In addition, the outcome in assay [8], in assay [9], in assay [10], in assay [11], in [12] and in [13] was inactive. For the same molecule, the result in assay [14], in assay [15], in assay [16], in assay [17] and in assay [18] was inactive. Moreover, the AC50 in assay [4] is 12.1 µM (active); in assay [7], 16.9 µM (active) [middle of 4 runs]; in [10], 30.2 µM (active) and 34.3 µM (active) and 25.5 µM (active).

On to `COc1nc(C)nc(NC(=O)NS(=O)(=O)c2ccccc2CCC(F)(F)F)n1`, for which the result in assay [1], in [2], in assay [3], in assay [5], in assay [6] and in assay [7] was inactive. The outcome in [8], in [9], in [10], in [19], in [11] and in assay [12] was inactive. Further, the result in [13], in assay [14], in assay [15], in [16], in [17] and in assay [18] was inactive. Further, the AC50 is 148 nM (active) and 33.8 µM (active) and 3.97 µM (active) in assay [4]; 213 nM (active) in assay [7]; 439 nM (active) in [13].

`CCON=C(CC)C1=C(O)CC(c2c(C)cc(C)cc2C)CC1=O` (centres undefined): the result in assay [1], in [2], in assay [3], in assay [4], in [5] and in assay [6] was inactive. Further, the outcome in assay [7], in [8], in assay [9], in assay [10], in assay [19] and in [11] was inactive. Also, the outcome in assay [12], in [13], in [14], in assay [15], in assay [16] and in [17] was inactive. Further, the outcome in assay [18] was inactive.

For `C=CCC1=C(C)C(OC(=O)C2C(C=C(C)C)C2(C)C)CC1=O` (centres undefined), the outcome in [1], in assay [2], in [3], in [5], in assay [6] and in assay [8] was inactive. Further, the result in [16], in [17] and in assay [18] was inactive. Besides, the AC50 in assay [2] is 16.6 µM (active) and 26.3 µM (active) and 21 µM (active); in assay [4], 31.7 µM (active) [middle of 4 runs]; in [6], 32.5 µM (active); in [7], 21 µM (active) [middle of 4 runs]; in assay [9] it was 40.3 µM (active) [middle of 4 runs]; in assay [10], 16.5 µM (active) [middle of 4 runs]. Further, the AC50 was 31.2 µM (active) and 38.4 µM (active) and 29.1 µM (active) in [19]; 32.4 µM (active) [middle of 4 runs] in [11]; 33.9 µM (active) [middle of 4 runs] in assay [12]; 38.9 µM (active) [middle of 4 runs] in [20]; 35.6 µM (active) [middle of 4 runs] in assay [13]; 28.7 µM (active) [middle of 4 runs] in [14]. In addition, the AC50 was 30.4 µM (active) and 38.4 µM (active) and 38.8 µM (active) in [15]; 35 µM (active) and 31 µM (active) and 29.2 µM (active) in assay [17]; 34.7 µM (active) and 25.5 µM (active) in assay [18].

In the case of `COc1nc(C)nc(NC(=O)NS(=O)(=O)c2ccccc2Cl)n1`, the outcome in assay [1], in assay [2], in assay [3], in [4], in assay [5] and in assay [6] was inactive. Also, the result in assay [7], in assay [8], in assay [9], in assay [10], in assay [11] and in assay [12] was inactive. For the same molecule, the outcome in [20], in assay [13], in assay [14], in [15], in [16] and in assay [17] was inactive. Also, the result in [18] was inactive. Also, the AC50 in assay [17] is 148 nM (active).
